About 220 (1.3%) of roughly 17,000 compounds were called active.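 How the source made its calls: active means spot fluorescence over background significantly raised, with a chance value under 7% in all four replicate spots of the compound; inactive means the rest.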 This excerpt belongs to a sample that is enriched for actives.

The target of this experiment is Nuclear factor NF-kappa-B p105 subunit (Homo sapiens) (UniProt P19838). Nature of the experiment: binders of NF-kB p50 subunit, primary screen, biochemical, small molecule microarray, anti-His fluorescence (AID 624139).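 Further: probe protein is his-tagged human p50 processed subunit at 1 µg/ml.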 The settings on record: anti-His fluorescence binding.
Nuclear factor NF-kappa-B p105 subunit (Homo sapiens), sequence (P19838 1-433 limits assumed): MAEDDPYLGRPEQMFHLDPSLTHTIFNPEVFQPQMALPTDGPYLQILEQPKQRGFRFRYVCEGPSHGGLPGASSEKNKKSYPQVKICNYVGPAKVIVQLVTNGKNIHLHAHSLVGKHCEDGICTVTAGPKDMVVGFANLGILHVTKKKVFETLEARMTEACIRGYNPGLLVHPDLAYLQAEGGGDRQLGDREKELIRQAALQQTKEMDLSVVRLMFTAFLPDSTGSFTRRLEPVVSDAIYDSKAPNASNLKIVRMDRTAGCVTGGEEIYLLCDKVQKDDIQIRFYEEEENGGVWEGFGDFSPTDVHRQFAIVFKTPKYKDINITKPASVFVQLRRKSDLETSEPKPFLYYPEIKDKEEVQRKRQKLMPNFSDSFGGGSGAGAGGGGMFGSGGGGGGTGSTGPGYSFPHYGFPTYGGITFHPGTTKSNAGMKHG
As to `CNC[C@@H]1Oc2c(NC(=O)C3CCOCC3)cccc2C(=O)N([C@@H](C)CO)C[C@H]1C`, the outcome was inactive.
Consider `C[C@@H]1CN([C@H](C)CO)C(=O)c2cccc(NS(C)(=O)=O)c2O[C@@H]1CN(C)S(=O)(=O)c1cccs1`, for which the compound was called inactive.
Under `Cc1noc(C)c1S(=O)(=O)Nc1ccc2c(c1)C(=O)N([C@@H](C)CO)C[C@H](C)[C@@H](CN(C)C)OCCCC[C@@H](C)O2` stands “inactive”; under `CCOC(=O)Cc1csc(NC(=O)c2sc3cccc(F)c3c2Cl)n1`, “inactive”; under `C[C@@H]1CN([C@H](C)CO)C(=O)c2cc(NC(=O)C3CC3)ccc2O[C@@H]1CN(C)C`, “inactive”.
Turning to `Cc1ccc(C)c(NC(=O)CCC(=O)O)c1`, the call was inactive.
For `C[C@H]1CN([C@@H](C)CO)C(=O)c2cc(NC(=O)NC3CCCCC3)ccc2O[C@@H]1CN(C)S(=O)(=O)c1cccs1`, the result was inactive.
Take `C[C@@H]1CCCCO[C@@H](CN(C)C)[C@@H](C)CN([C@H](C)CO)C(=O)c2cc(N(C)C)ccc2O1`: the compound was called inactive.
The result for `C[C@@H]1CCCCO[C@H](CN(C)Cc2ccncc2)[C@H](C)CN([C@H](C)CO)C(=O)c2cc(NC(=O)Nc3ccccc3)ccc2O1` reads “inactive”.
For the compound `C[C@@H]1CN([C@H](C)CO)C(=O)c2cc(NC(=O)Nc3ccc4c(c3)OCO4)ccc2O[C@@H]1CN(C)C(=O)Nc1ccc(F)cc1`, the outcome was inactive.
For `C[C@@H]1CN([C@H](C)CO)C(=O)CCCn2cc(nn2)CO[C@H]1CN(C)C(=O)Nc1ccc(N2CCCCC2)cc1`, the outcome was inactive.
Under `COc1cc(C)c(C(=O)Oc2cc(C)c(C(=O)Oc3cc(C)c(C(=O)NC(C)C(=O)O)c(O)c3)c(O[C@@H]3O[C@H](CO)[C@@H](O)[C@H](O)[C@H]3OC(C)=O)c2)c(OC)c1` (some centres undefined) stands “inactive”.
The result for `C[C@@H]1CN([C@H](C)CO)C(=O)c2cccc(NS(=O)(=O)c3cn(C)cn3)c2O[C@H]1CN(C)S(=O)(=O)c1ccc(Cl)cc1` reads “inactive”; that for `C[C@@H]1CN([C@H](C)CO)C(=O)Cc2cc(NC(=O)Cc3ccccc3)ccc2O[C@H]1CN(C)S(=O)(=O)c1cccs1`, “inactive”.
For the compound `Cc1ccc(N(C(=O)COc2ccccc2[N+](=O)[O-])C2C=CS(=O)(=O)C2)cc1` (centres undefined), the compound was called inactive.
For `O=C1O[C@@H](c2ccccc2)[C@@H](c2ccccc2)N2[C@@H](c3ccccc3OCCO)[C@]3(C(=O)Nc4ccc(C#CC5(O)CCCCCC5)cc43)[C@@H](C(=O)N3CCCCCCC3)[C@H]12`, the outcome was inactive.
`C[C@@H]1CN([C@@H](C)CO)C(=O)Cc2cc(NC(=O)Cc3ccccc3)ccc2O[C@H]1CN(C)Cc1ccc(C(=O)O)cc1`: the outcome was inactive.
Under `C[C@H](CO)N1C[C@H](C)[C@H](CN(C)C(=O)CCC(F)(F)F)OCCCC[C@H](C)Oc2ccc(NS(C)(=O)=O)cc2C1=O` stands “inactive”; under `CC(C)NC(=O)N(C)C[C@H]1OCCCC[C@H](C)Oc2ccc(NC(=O)CCC(F)(F)F)cc2C(=O)N([C@@H](C)CO)C[C@@H]1C`, “inactive”; under `COc1cccc(OC)c1C(=O)NC(=S)NCc1ccco1`, “inactive”.
The result for `CC(C)NC(=O)N(C)C[C@@H]1OCCCC[C@@H](C)Oc2ccc(NC(=O)Nc3ccccc3)cc2C(=O)N([C@H](C)CO)C[C@@H]1C` reads “inactive”; that for `COc1ccc(S(=O)(=O)N(C)C[C@@H]2Oc3ccc(NS(=O)(=O)c4ccc(Cl)cc4)cc3C(=O)N([C@H](C)CO)C[C@H]2C)cc1`, “inactive”.
The result for `Cc1cc(O)c2c(c1)C(=O)OC2c1c(O)cccc1O` (centres undefined) reads “inactive”.
With `C[C@H](CO)N1C[C@H](C)[C@@H](CN(C)Cc2cccc3c2OCCCO3)OCc2cn(nn2)CCCC1=O`, the compound was called inactive.
For the compound `O=C1c2ccccc2C(=O)N1CCCn1c2ccccc2c2nc3ccc([N+](=O)[O-])cc3cc21`, the compound was called inactive.
Under `Cc1nc(SCC(=O)N2c3ccccc3Sc3ccccc32)nc2c1CCCC2` stands “inactive”.
The result for `Cc1sc2nc(SCC(=O)Nc3ccccc3C(F)(F)F)nc(N)c2c1C` reads “inactive”.
Under `COc1ccc(C#Cc2ccc3c(c2)[C@]2(C(=O)N3)[C@H](c3ccccc3OCCO)N3[C@H](c4ccccc4)[C@H](c4ccccc4)OC(=O)[C@H]3[C@@H]2C(=O)N2CCCCCCC2)cc1` stands “active”; under `C[C@H]1CN([C@@H](C)CO)C(=O)c2cccc(NC(=O)Nc3ccc(C(F)(F)F)cc3)c2O[C@H]1CN(C)C(=O)NC1CCCCC1`, “active”; under `C[C@@H]1CN([C@H](C)CO)C(=O)Cc2cc(NC(=O)C3CC3)ccc2O[C@H]1CN(C)Cc1ccc2c(c1)OCO2`, “inactive”.
Regarding `C[C@@H]1CN([C@H](C)CO)C(=O)Cc2cc(NC(=O)CCN3CCOCC3)ccc2O[C@H]1CN(C)Cc1ccncc1`, the result was inactive.
As for `COc1ccc(S(=O)(=O)N(C)C[C@H]2Oc3ccc(NC(=O)CCC(F)(F)F)cc3CC(=O)N([C@H](C)CO)C[C@@H]2C)cc1`, the compound was called inactive.
The result for `CC(C)NC(=O)Nc1ccc2c(c1)CC(=O)N([C@@H](C)CO)C[C@@H](C)[C@H](CN(C)Cc1ccc(C(F)(F)F)cc1)O2` reads “inactive”; that for `Cc1noc(C)c1NC(=O)Nc1ccc2c(c1)C(=O)N([C@H](C)CO)C[C@H](C)[C@H](CN(C)C(=O)C1CCCCC1)OCCCC[C@@H](C)O2`, “inactive”; that for `Cc1noc(C)c1S(=O)(=O)N(C)C[C@H]1OCCCC[C@@H](C)Oc2ccc(NC(=O)CCCN(C)C)cc2C(=O)N([C@H](C)CO)C[C@@H]1C`, “inactive”.
Under `C[C@@H]1CN([C@@H](C)CO)C(=O)c2cc(NS(=O)(=O)c3cn(C)cn3)ccc2O[C@@H](C)CCCCO[C@H]1CN(C)S(=O)(=O)c1cn(C)cn1` stands “inactive”; under `Cc1noc(C)c1NC(=O)Nc1ccc2c(c1)CC(=O)N([C@H](C)CO)C[C@H](C)[C@H](CN(C)C(=O)NC(C)C)O2`, “inactive”; under `COc1ccc(C)cc1NC(=O)NCCc1ccc(OC)c(OC)c1`, “inactive”.
Regarding `C[C@H](CO)N1C[C@H](C)[C@H](CN(C)C(=O)NC2CCCCC2)Oc2ccc(NC(=O)c3ccncc3)cc2CC1=O`, the compound was classed as inactive.
Consider `C[C@@H]1CCCCO[C@H](CN(C)S(=O)(=O)c2cccs2)[C@@H](C)CN([C@@H](C)CO)C(=O)c2cc(NC(=O)Nc3ccc4c(c3)OCO4)ccc2O1`, for which the compound was called inactive.
Regarding `C[C@H]1CN([C@@H](C)CO)C(=O)Cc2cc(NC(=O)Nc3ccc(F)cc3)ccc2O[C@@H]1CN(C)C(=O)NC1CCCCC1`, the outcome was inactive.
On to `C[C@@H]1CCCCO[C@H](CN(C)C(=O)NC2CCCCC2)[C@H](C)CN([C@@H](C)CO)C(=O)c2cc(NC(=O)C3CCCCC3)ccc2O1`, for which the result was active.
The result for `O=C1CC(C(=O)Nc2cccc(C(=O)O)c2)C(c2ccccc2)O1` (centres undefined) reads “inactive”.
The result for `C[C@H](CO)N1C[C@H](C)[C@H](CN(C)S(=O)(=O)c2cn(C)cn2)OCCCC[C@H](C)Oc2ccc(N(C)C)cc2C1=O` reads “inactive”; that for `O=C(Cn1c(-c2ccccn2)nc2ccccc21)NCCN1CCOCC1`, “inactive”; that for `C[C@H](CO)N1C[C@H](C)[C@@H](CN(C)C)OCCCC[C@H](C)Oc2ccc(NC(=O)C3CCCCC3)cc2C1=O`, “inactive”.
Under `S=C(NCc1ccco1)N1CCN(c2ncccn2)CC1` stands “inactive”; under `Cc1ccc(S(=O)(=O)N(C)CC(=O)Nc2cccc(C(F)(F)F)c2)cc1`, “inactive”; under `C[C@H](CO)N1C[C@H](C)[C@@H](CN(C)S(=O)(=O)c2cn(C)cn2)Oc2ccc(N(C)C)cc2CC1=O`, “inactive”.
Take `C[C@H]1CN([C@@H](C)CO)C(=O)Cc2cc(NS(C)(=O)=O)ccc2O[C@@H]1CN(C)S(=O)(=O)c1cccs1`: the compound was classed as inactive.
Under `C[C@H](CO)N1C[C@H](C)[C@@H](CN(C)S(=O)(=O)c2cn(C)cn2)Oc2c(NC(=O)C3CC3)cccc2C1=O` stands “inactive”; under `C[C@@H]1CCCCO[C@H](CN(C)C(=O)C2CCCCC2)[C@@H](C)CN([C@@H](C)CO)C(=O)c2cc(NC(=O)Nc3ccccc3)ccc2O1`, “active”.
Under `COc1ccc(C#Cc2ccc3c(c2)[C@]2(C(=O)N3)[C@H](C(=O)N3CCc4cc(OC)c(OC)cc4C3)[C@H]3C(=O)O[C@H](c4ccccc4)[C@H](c4ccccc4)N3[C@@H]2c2ccc(O)cc2)cc1` stands “active”; under `O=c1[nH]c(CSCCO)nc2c1C1(CCCCC1)Cc1ccccc1-2`, “inactive”.
The result for `C[C@H](CO)N1C[C@H](C)[C@H](CN(C)S(=O)(=O)c2cn(C)cn2)Oc2c(NC(=O)C3CCOCC3)cccc2C1=O` reads “inactive”.
Consider `C[C@@H]1CN([C@H](C)CO)C(=O)c2cc(N(C)C)ccc2O[C@@H](C)CCCCO[C@@H]1CN(C)C(=O)CCCN(C)C`, for which the call was inactive.
The result for `CC(C)NC(=O)Nc1ccc2c(c1)C(=O)N([C@H](C)CO)C[C@H](C)[C@H](CN(C)C(=O)CCC(F)(F)F)OCCCC[C@H](C)O2` reads “inactive”; that for `COc1ccc(S(=O)(=O)N(C)C[C@@H]2Oc3ccc(NC(=O)Cc4cn(C)c5ccccc45)cc3C(=O)N([C@H](C)CO)C[C@H]2C)cc1`, “inactive”; that for `C[C@@H]1CCCCO[C@H](CN(C)C)[C@@H](C)CN([C@H](C)CO)C(=O)c2cc(N(C)C)ccc2O1`, “inactive”.
Under `C[C@@H]1CCCCO[C@H](CN(C)C(=O)Nc2ccccc2)[C@H](C)CN([C@@H](C)CO)C(=O)c2cc(N(C)C)ccc2O1` stands “inactive”; under `C[C@@H]1CN([C@H](C)CO)C(=O)Cc2cc(NC(=O)C3CC3)ccc2O[C@H]1CN(C)Cc1ccc(Cl)c(Cl)c1`, “active”; under `O=c1c2ccccc2[nH]c(=S)n1CCN1CCC(=C(c2ccc(F)cc2)c2ccc(F)cc2)CC1`, “active”.
Take `COc1ccc(CN(C)C[C@H]2Oc3ccc(NC(=O)CCN4CCOCC4)cc3C(=O)N([C@@H](C)CO)C[C@H]2C)cc1`: the outcome was inactive.
For `C[C@H](CO)N1C[C@H](C)[C@@H](CN(C)Cc2ccncc2)Oc2ccc(NC(=O)Nc3ccccc3)cc2C1=O`, the result was inactive.
Under `C[C@@H]1CCCCO[C@@H](CN(C)Cc2ccncc2)[C@H](C)CN([C@H](C)CO)C(=O)c2cc(N(C)C)ccc2O1` stands “inactive”.
In the case of `C[C@@H]1CCCCO[C@H](CN(C)C(=O)Nc2cccc3ccccc23)[C@@H](C)CN([C@H](C)CO)C(=O)c2cc(NS(=O)(=O)c3cccs3)ccc2O1`, the result was inactive.
Take `C=CCn1c(=O)c(C(=O)NCc2ccccn2)c(O)c2ccccc21`: the compound was classed as inactive.
Under `CC(=O)OC[C@H]1O[C@@H](Oc2c(-c3ccc(O)c(O)c3)oc3cc(O)cc(O)c3c2=O)[C@H](O)[C@@H](O)[C@@H]1O` stands “inactive”; under `COc1ccc(S(=O)(=O)Nc2cccc3c2O[C@@H](CN(C)S(=O)(=O)c2ccc(F)cc2)[C@H](C)CN([C@H](C)CO)C3=O)cc1`, “inactive”.

The values above are taken from PubChem BioAssay AID624139 (Broad Institute, 2012).
